Measured values published in PubChem BioAssay AID463212 (Sanford-Burnham Center for Chemical Genomics, 2010).
Screen size: about 330,000 compounds; about 4,400 (1.3%) were called active. The entries come from a sample that favours actives as a whole. Values without a mark were called inactive.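 How the source made its calls: active means growth inhibition of the mutant yeast at or above 50%; inactive means the rest.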

Test: growth inhibitors of tim23-1 mutant yeast, primary screen, luminescence, uHTS (AID 463212);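 further: temperature-sensitive mutant grown at 25 °C; plate controls were DMSO-treated mutant yeast for no effect and medium wells lacking yeast for full effect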
Conditions: S. cerevisiae tim23-1 growth, BacTiter-Glo luminescence, 24 h; at 20 µM; stronger effect = higher value

Compound	inhibition
O=C(NCc1ccc2c(c1)OCO2)c1sccc1Br	11%
CC(C)=C1SC(N2CCN(c3cccc(C)c3)CC2)=NC1=O	14.1%
FC(F)(F)c1cccc(Nc2ncnc3ccccc23)c1	94% (active)
COc1ccc(C(=O)NCC(=O)N/N=C/c2ccc([N+](=O)[O-])o2)cc1OC	87.3% (active)
Cc1c(Cl)cccc1NC(=O)CSc1ccc(-c2cccnc2)nn1	2.22%
CC(C)c1cc(C(=O)N/N=C/C(Br)=C/c2ccccc2)n[nH]1	34.3%
COc1ccc(/C(N)=N/OC(=O)CCCc2ccccc2)cc1	71.1% (active)
COc1cccc(-c2sc3ccc(OC)cc3c2-c2ccc(OCCN3CCCCC3)cc2)c1	58.8% (active)
Oc1ccc(Br)cc1/C=N/Nc1ccccn1	68% (active)
Cc1cccc(N(C)C(=O)c2cc3c(=O)[nH]c4ccc(C)cc4c3s2)c1	6.52%
Cc1cc(C(=O)CCl)c(C)n1CC1COc2ccccc2O1 (centres undefined)	34.4%
CC1CC2=C(CC1/C=N/NC(N)=S)C(C)(C)CCC2 (centres undefined)	50.5% (active)
CC(C)(C)c1ccc(C(=O)NNC(=O)Cc2ccccc2)cc1	8.91%
Cc1cccc(C(C)C)c1NC(=O)COC(=O)C1CC(=O)N(Cc2ccccc2)C1 (centres undefined)	-6%
CN(c1ccccc1)S(=O)(=O)c1cccc(NC(=O)Cc2c(F)cccc2Cl)c1	23.3%
C=CCn1c(Cn2nnc3ccccc32)nnc1SCC(=O)N/N=C/c1cc(Br)cc(OC)c1O	7.67%
COC(=O)c1cc(OCC(=O)NC2CCCc3ccccc32)cc(C(=O)OC)c1 (centres undefined)	16.8%
O=C(Nc1ccccc1)/C(=C\c1ccco1)NC(=O)c1ccco1	17%
CC(=O)c1ccccc1NC(=O)C1CC(=O)N(c2ccc3c(c2)OCCO3)C1 (centres undefined)	14.1%
CCCCCCc1ccc(O)cc1O	62.8% (active)
O=C(NCc1ccccc1)c1onc(CSc2nc3ccccc3[nH]2)c1C(=O)NCc1ccccc1	6.16%
COc1ccc(CNc2ncnc3ccccc23)cc1	-0.028%
Oc1c(Cl)cc(Cl)c(Cl)c1Cc1c(O)c(Cl)cc(Cl)c1Cl	94.9% (active)
CC1=C(C(N)=O)C(c2ccc3c(c2)OCO3)n2nc(-c3cccc(C)c3)nc2N1 (centres undefined)	18.1%
COC(=O)[C@@]1(C)[C@H]2C(=O)N(Cc3ccccc3)C(=O)[C@H]2[C@H]2CN=C(SCC3CC3)N21	28.2%

Compound	inhibition
Cc1cccc(N2C(=O)SC(SC(=Nc3ccccc3)Nc3ccccc3)C2=O)c1 (centres undefined)	49.6%
Cc1cc(C(=O)COc2ccccc2[N+](=O)[O-])c(C)n1-c1cccc(S(=O)(=O)N2CCOCC2)c1	7.4%
Oc1ccc(-c2nnc(Nc3ccccc3)c3ccccc23)cc1	-5.13%
O=c1ccc2c(-c3ccccc3S(=O)(=O)O)c3ccc(O)c(O)c3oc-2c1O	56% (active)
CC(=O)Nc1ccc(S(=O)(=O)NC2(C(F)(F)F)C(=O)NC(C)=C2C#N)cc1 (centres undefined)	10.8%
Cc1cc(Nc2ccccc2)n(C(=O)c2ccc(N)cc2)n1	57.6% (active)
Cc1ccc(NC(=O)CSc2cccc3cccnc23)c(C)c1	19.5%
COc1ccc(/C(N)=N/OC(=O)Cc2ccccc2)cc1	21.8%
CC(C(=O)Nc1ccccc1-c1ccccc1)N1CCOCC1 (centres undefined)	7.67%
COC(=O)c1sccc1NC(=S)Nc1ccc(C)cc1	22.6%
O=C(NC(=S)NC1CCSC1=O)c1ccccc1F (centres undefined)	-11.9%
CSc1ccc(S(=O)(=O)N2CCC(C(=O)NCc3ccncc3)CC2)cc1	0.185%
O=C1OCCN1C(=O)[C@H]1[C@H](c2ccccc2)C(c2ccc(F)cc2)=NN1c1ccccc1	49.4%
CCOC(=O)c1c(NC(=O)CCl)sc(C(=O)N(CC)CC)c1C	5.96%
Cc1cc(C)cc(C(=O)OCC(=O)NCCNC(=O)COC(=O)c2cc(C)cc(C)c2)c1	2.3%
CCOc1cccc(=O)c2c(C)n(CC3CCCO3)c(C)c12 (centres undefined)	-1.14%
Cc1cccc(NC(=O)Nc2cccc(Oc3c(F)c(F)c(F)c(F)c3F)c2)c1	17%
O=C(Cc1ccccc1)N1N=C(c2ccncc2)CC1(O)C(F)(F)F (centres undefined)	9.71%
CC(=O)NC(=S)Nc1ccc(NC(=O)c2cccnc2)cc1	16.1%
COC(=O)CSC1=C(C#N)C(c2ccccc2OC)C(C(=O)OC)C(=O)N1 (centres undefined)	12.9%
CC(C)CNC(=O)COC(=O)c1ccccc1OCC(=O)Nc1ccc(Br)cc1	-11.3%
O=C(N/N=C/c1ccco1)c1csc2c1CCCC2	22.8%
COc1cc([N+](=O)[O-])ccc1NC(=O)COC(=O)CCOc1ccc(C)cc1	73.7% (active)
C=C(C)C(=O)O[C@H]1C/C(C)=C\C(=O)/C=C(\C)[C@H](O)[C@@H]2OC(=O)C(=C)[C@@H]21	4.97%
